# Hit rate of the full screen: of about 310,000 compounds, about 14,000 (4.5%) showed an effect of 50% or more. The effect is printed as a negative number. The full list was thinned out, with strong results kept by preference.
# Target: human ether-à-go-go-related gene (hERG) potassium channel (human, UniProt Q12809)
# Experiment: primary screen, population patch clamp on CHO cells stably expressing hERG; higher = less effect of the substance
# 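Also: peak tail current of the secondary pulse compared with the same well before compound.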
# Sequence of human ether-à-go-go-related gene (hERG) potassium channel (Q12809 whole entry, looked up): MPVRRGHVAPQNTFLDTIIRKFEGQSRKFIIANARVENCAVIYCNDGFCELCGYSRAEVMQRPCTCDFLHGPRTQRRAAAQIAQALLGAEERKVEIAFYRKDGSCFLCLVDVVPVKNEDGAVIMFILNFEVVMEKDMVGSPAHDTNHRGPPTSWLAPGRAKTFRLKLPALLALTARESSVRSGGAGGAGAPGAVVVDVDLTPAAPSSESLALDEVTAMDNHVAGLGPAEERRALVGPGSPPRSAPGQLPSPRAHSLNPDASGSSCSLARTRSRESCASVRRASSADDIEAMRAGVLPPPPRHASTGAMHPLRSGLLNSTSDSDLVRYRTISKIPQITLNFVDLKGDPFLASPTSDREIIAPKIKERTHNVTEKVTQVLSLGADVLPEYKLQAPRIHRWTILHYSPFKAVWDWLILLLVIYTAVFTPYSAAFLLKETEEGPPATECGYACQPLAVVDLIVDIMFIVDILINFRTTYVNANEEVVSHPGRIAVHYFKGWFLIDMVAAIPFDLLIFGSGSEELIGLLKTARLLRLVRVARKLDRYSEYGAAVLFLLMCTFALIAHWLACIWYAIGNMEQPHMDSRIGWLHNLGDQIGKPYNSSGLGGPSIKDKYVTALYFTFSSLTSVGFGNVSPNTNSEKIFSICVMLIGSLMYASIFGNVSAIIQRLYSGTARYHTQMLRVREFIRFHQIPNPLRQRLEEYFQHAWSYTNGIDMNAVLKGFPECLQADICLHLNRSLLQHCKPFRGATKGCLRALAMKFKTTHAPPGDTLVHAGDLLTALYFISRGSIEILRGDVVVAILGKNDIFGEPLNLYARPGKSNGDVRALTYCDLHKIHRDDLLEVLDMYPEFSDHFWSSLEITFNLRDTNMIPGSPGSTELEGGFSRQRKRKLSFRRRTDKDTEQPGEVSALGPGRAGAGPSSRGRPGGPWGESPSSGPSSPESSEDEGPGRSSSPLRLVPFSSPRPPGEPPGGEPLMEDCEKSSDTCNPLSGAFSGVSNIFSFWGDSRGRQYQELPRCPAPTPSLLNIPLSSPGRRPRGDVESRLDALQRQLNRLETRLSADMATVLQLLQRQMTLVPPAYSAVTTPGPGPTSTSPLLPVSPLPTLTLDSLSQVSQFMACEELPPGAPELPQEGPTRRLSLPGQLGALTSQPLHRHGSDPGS
row,Structure (SMILES),"hERG current change (%, negative = inhibition) at 10uM [%]"
1,COc1cc(OC)cc(C(=O)NNC(=O)CCCOc2ccccc2)c1,-18.4
2,CCOCCCN(C(=O)c1snc(C(N)=O)c1N)C(C(=O)NC1CCCC1)c1ccc(O)cc1 (centres unmarked),3.52
3,CC(C)(C)c1ccc(CN(Cc2ccccc2)C(c2ccccn2)c2nnnn2C(C)(C)C)cc1 (centres unmarked),2.44
4,O=C(/C=C/c1ccc(Cl)cc1)N1CCN(c2ccc([N+](=O)[O-])c(N3CCOCC3)c2)CC1,-72.4
5,O=C(CCNC(=O)c1ccc([N+](=O)[O-])cc1)NC1CCCCCC1,-25.3
6,Cc1cc(C(=O)Nc2cc(C(F)(F)F)ccc2N2CCOCC2)no1,5.97
7,COC(C(=O)Nc1ccc(S(=O)(=O)Nc2ccc(C)c(C)c2)cc1)c1ccccc1 (centres unmarked),15.3
8,Cc1cccc(NC(=S)N(CCCN2CCOCC2)Cc2ccco2)c1,-29.9
9,CC(Sc1ccc(S(=O)(=O)N2CCOCC2)cn1)C(=O)Nc1ccc(Cl)cc1Cl (centres unmarked),-56.1
10,CCCCOC(=O)Cn1c(=O)n(CC(=O)OCCCC)c2ccccc21,-33.9
11,COc1ccc(C)cc1Nc1n[n+](-c2ccccc2)c(-c2ccc(C(=O)O)cc2)s1.[Cl-],18
12,NC(=O)C1=C[C@H](C2CCCCC2)C[C@H](OCc2ccc(CO)cc2)O1,2.51
13,COCCn1c(N)c(N(Cc2ccccc2)C(=O)c2ccc3ccccc3c2)c(=O)[nH]c1=O,7.55
14,CCCCn1c(SCC(=O)OCC)nc2c1c(=O)[nH]c(=O)n2C,-41.9
15,Cc1c(Cl)cccc1Nc1nc(N)nc(CN2CCc3ccccc3C2)n1,-33
16,CC(C)N1CCc2c(sc(NC(=O)CCS(=O)(=O)c3ccccc3)c2C(N)=O)C1.Cl,-26
17,O=C(NCc1ccccc1)C1CCCN1S(=O)(=O)c1ccc(Cl)cc1 (centres unmarked),-7.85
18,C=CCNC(=O)CN1C(=O)NC(C)(c2ccc(OC)cc2)C1=O (centres unmarked),-14.2
19,CC(C)Cn1nc(-c2ccccc2)c2ccccc2c1=O,20.1
20,COc1ccc(C(=O)NCc2ccc3c(c2)OCO3)cc1S(=O)(=O)N(C)Cc1ccccc1,-12.3
21,Clc1ccc(-c2nc3ccncc3[nH]2)cc1,-17.3
22,CCOC(=O)NCc1ccc2c(c1)OCO2,19.7
23,Cc1noc(C)c1COc1ccc(C(=O)N(C)CCOc2ccccc2)cc1,-26.2

row,Structure (SMILES),"hERG current change (%, negative = inhibition) at 10uM [%]"
1,CC(C)n1cc([C@@H]2C[C@H]3CN(Cc4cccc(Cl)c4)C(=O)[C@]34CCCN24)cn1,-33.7
2,O=C(CSc1nc(NS(=O)(=O)c2ccccc2)cc(=O)[nH]1)Nc1ccccc1C(F)(F)F,9.04
3,Cc1ccc(C(=O)NC(=S)Nc2ccc(-c3cc4ccccc4oc3=O)cc2)c(C)c1,27.1
4,O=C(CSCc1ccc([N+](=O)[O-])cc1)NCCSCc1ccccc1,-70.1
5,C=CCOc1ccccc1CNCCc1ccc(S(N)(=O)=O)cc1.Cl,-37.2
6,C=CCc1ccc(OCC(O)COCC)c(OC)c1 (centres unmarked),-3.56
7,COc1cccc(-c2ccc(NC(=O)C3CCCN(Cc4nccn4C)C3)cc2)c1 (centres unmarked),-31.8
8,CC(=O)N1CCc2c(sc(NC(=O)CCS(=O)(=O)c3ccc(C)cc3)c2C(N)=O)C1,2.54
9,CCCc1cnc(N2CCN(C(=O)c3c(-c4ccccc4)noc3C)CC2)nc1,-24.5
10,COc1ccc(CN2CCN(Cc3cc(=O)oc4cc(C)ccc34)CC2)c(OC)c1OC,-80.2
11,CCN(c1ccc(OC)cc1)S(=O)(=O)c1ccc2c(c1)CC(C)N2C(=O)C1CC1 (centres unmarked),19.5
12,C[n+]1c2n(c3ccccc31)N=C(c1ccc(-c3ccccc3)cc1)CS2.[Br-],-79.7
13,COCCn1c(SCC(=O)N2CCc3ccccc3C2)nc2ccccc2c1=O,-43.8
14,CCc1ccccc1NC(=S)N1CCC(C(=O)c2ccc(F)cc2)CC1,-63
15,COC(=O)[C@@H]1[C@H]2C[C@H]3c4[nH]c5ccccc5c4CCN3C[C@@H]2CC[C@@H]1O.Cl,-22
16,CC1CN(c2nn3c(=O)c4ccccc4nc3c3ccccc23)CC(C)O1 (centres unmarked),-25.7
17,CN(CCOc1ccc(Br)cc1)CC(O)c1ccccc1.O=C(O)C(=O)O (centres unmarked),-63.1
18,COc1cc(C2CC(=O)N3CN(Cc4ccco4)CSC3=C2C#N)ccc1OCc1ccccc1 (centres unmarked),15.1
19,CCN(CC)CCOC(=O)C(O)(c1ccccc1)c1ccccc1.Cl,-42.1
20,O=C(O)c1cc(-c2ccc(Cl)cc2)n(-c2cccc(Cl)c2)n1,23.4
21,O=C(O)CCCC(=O)N1N=C(c2c(-c3ccccc3)c3cc(Cl)ccc3[nH]c2=O)CC1c1cccs1 (centres unmarked),23.2
22,COc1ccc(N2CC(C(=O)N/N=C/c3ccc([N+](=O)[O-])cc3)CC2=O)cc1 (centres unmarked),-59.5
23,O=C(Nc1ccc([N+](=O)[O-])cc1Cl)c1cc(Cl)ccc1O,7.32

row,Structure (SMILES),"hERG current change (%, negative = inhibition) at 10uM [%]"
1,CCC(=O)/C=C1\Sc2ccc(OC)cc2N1CCO,-0.298
2,CCC(=O)N(Cc1cc2ccc(C)cc2n2nnnc12)C1CCCCC1,-32.3
3,CC(=O)Oc1ccccc1N(C(C)=O)S(=O)(=O)c1ccc2ccccc2c1,7.06
4,CCn1c(=O)c2c(nc3n2CC(C)CN3CCc2ccccc2)n(C)c1=O (centres unmarked),-72.6
5,COc1ccc(C)cc1NC(=O)CN1CCN(c2ccc(F)cc2)CC1,-50.4
6,OC1CCN(Cc2cn(Cc3ccccc3)nc2-c2cc3ccccc3o2)CC1,-50.7
7,CCOC(=O)CN(C(=O)CSc1nnc(Cc2ccccc2)n1-c1ccc(C)cc1)c1ccccc1,-59.2
8,O=C(c1cccc(Cl)c1)N1CCN(C(=O)c2ccco2)CC1,-8.43
9,CCN1CCCC1CNC(=O)c1ccc(N2CCOCC2)c(NS(=O)(=O)c2ccc(OC)cc2)c1 (centres unmarked),-24.4
10,OCCC1CN(Cc2ccc(F)cc2)CCN1CCc1ccccc1 (centres unmarked),-74.2
11,CCCCSc1nnc(-c2ccccc2)c2ccccc12,-37.3
12,CCCC(=O)Nc1cc(C(=O)O)ccc1S(=O)(=O)c1ccc(C)cc1,11.6
13,CCOc1ccc(NC(=S)NN2C(C)CCCC2C)cc1 (centres unmarked),6.62
14,CN(c1ccc(C(=O)NCc2ccncc2)cc1)S(=O)(=O)c1ccc(Cl)cc1,-52.1
15,Clc1ccc(Nc2nc(NCCN3CCOCC3)nc(N3CCOCC3)n2)cc1,-56
16,CCN(CC)CCCNC(=O)C(C)n1nc(C)c2sc3ccccc3c2c1=O (centres unmarked),-19.7
17,COc1ccc(NN=Nc2ccc([N+](=O)[O-])cc2)cc1,19.1
18,N#Cc1nc(COc2ccc(Cl)cc2)oc1N1CCCC1,-38.9
19,CN(C)CCN(C(=O)c1ccc(C(=O)c2ccccc2)cc1)c1nc2cc3c(cc2s1)OCCO3.Cl,-12.4
20,CCNc1nc(Oc2ccc(=O)[nH]n2)nc(SC)n1,8.57
21,Cc1nc(NCC(c2ccccc2)N(C)C)c2c(C)c(C)sc2n1 (centres unmarked),-77.1
22,Cc1ccc(NC(=S)N/N=C2\CCCCC2C)cc1 (centres unmarked),-10.4
23,Cc1ccc(CNC(=S)Nc2ccc(C)c([N+](=O)[O-])c2)cc1,17.5

row,Structure (SMILES),"hERG current change (%, negative = inhibition) at 10uM [%]"
1,CCOc1cc(/C=C/C(=O)c2ccc(OC)c(CN3CCOCC3)c2)cc(Br)c1O,-32.5
2,O=C(NCc1cccs1)c1cc(-c2ccccc2)nn1CC1CC(c2cccc([N+](=O)[O-])c2)=NO1 (centres unmarked),-66.9
3,CCCC(C)C(=O)Nc1ccc(Cl)cn1 (centres unmarked),-7.45
4,CCN(CC)S(=O)(=O)c1ccc(O)c(C(=O)OCC(=O)N2CCCC2)c1,11.4
5,O=C(Nc1ccccc1)/C(=C/c1cccnc1)NC(=O)c1ccccc1,2.08
6,Cc1cc(=O)c2cc(C(=O)c3ccccc3)ccc2[nH]1,-4.4
7,Cc1ccc2[nH]c(O)c(N=NC(N)=S)c2c1,19.3
8,O=C(COc1ccc(Br)cc1)Nc1ccc(N2CCOCC2)cc1N1CCOCC1,-7.56
9,CCN(CC)CCC(c1ccc(N(C)C)cc1)c1c(OC)cc(OC)c2c(-c3ccccc3)cc(=O)oc12 (centres unmarked),-24.5
10,CCCN1CCC(=O)N([C@H](CO)Cc2ccccc2)CC1,0.476
11,CCCCN(CC)CCCNC(=O)c1ccc(CS(=O)(=O)c2c(Cl)cccc2Cl)o1,-55.4
12,Nc1nonc1-n1nnc(C(=O)N/N=C/c2cccc(O)c2)c1CN1CCCC1,7.84
13,O=C(CSc1ncn[nH]1)Nc1ccc(Cl)c(Cl)c1,0.453
14,CCOC(=O)c1c(NC(=O)COC(=O)c2ccc([N+](=O)[O-])cc2)sc(C(=O)N(C)C)c1C,-8.65
15,COc1ccc(S(=O)(=O)N2CCc3ccccc32)cc1C(=O)N1CCN(C=O)CC1,-2.51
16,COc1cc(C(CC(=O)N2CCCC2)c2c(OC)cc(OC)c3ccc(=O)oc23)cc(OC)c1OC (centres unmarked),2.42
17,N#C/C(=C/c1ccc(O)cc1)C(=O)NCc1ccc(Cl)cc1,23.1
18,C=CCNc1nc(-c2c(C)nc3sccn23)cs1,-10.1
19,O=C(CCc1nnc(CCCCc2ccccc2)o1)NCCCc1cccnc1,-14.8
20,O=C(NCCN1CCOCC1)c1ccccc1N1C(=O)[C@@H]2Cc3c([nH]c4ccccc34)C(c3ccccc3)N2C1=O (some centres unmarked),-20.4
21,O=C(c1ccc(NS(=O)(=O)c2cccc([N+](=O)[O-])c2)cc1)N1CCCCCC1,-23.1
22,CN1CCCCc2c1nc1ccccc1c2N.O=C(O)c1cncc(Br)c1,-82.5
23,Cc1c(Br)c(C(F)(F)F)nn1CC(=O)NCc1ccccc1,31.8
